Values joined by “and” are separate entries in the source; they are usually repeats but may differ in a detail not shown here. Equal values may be shown once. Out of some 5,500 compounds screened, about 2,000 (36%) were called active. Not shown: some 18% with an inconclusive outcome. Rule as the data show it: active = normalized growth mostly below about 0.91 (no sharp cut-off); inconclusive = no clear call, values can overlap the other calls; inactive = mostly above about 0.92. Some of the results follow.
Assay: chemical genetic growth profiling, strain panel (AID 1159580);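 also: tested at 20 µM; growth read once vehicle control cultures reached saturation at 30 °C; 1 = growth at the plate median or of vehicle wells; lower values mean less growth of the strain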
Conditions: S. cerevisiae deletion strains, growth OD

Measured: normalized growth

COc1ccccc1OCCNCC(O)COc1cccc2[nH]c3ccccc3c12 (stereo unspecified)
inactive: locus YAL013W, strain DEP1, active compounds read low 0.999 | locus YAL021C, strain ccr4, active compounds read low 1.01 | locus YAL026C, strain drs2, active compounds read low 1.01 | locus YAL030W, strain snc1, active compounds read low 1.02 | locus YBR009C, strain hhf1, active compounds read low 1.02 | locus YBR021W, strain FUR4, active compounds read low 0.988 | locus YBR023C, strain chs3, active compounds read low 1.01 | locus YBR171W, strain sec66, active compounds read low 1.02 | locus YBR229C, strain ROT2, active compounds read low 1 | locus YBR231C, strain swc5, active compounds read low 0.993 | locus YBR279W, strain paf1, active compounds read low 1 | locus YCL011C, strain gbp2, active compounds read low 1.01 | locus YCL016C, strain dcc1, active compounds read low 1.03 | locus YCL029C, strain bik1, active compounds read low 1.02 | locus YCL069W, strain vba3, active compounds read low 1.01 | locus YCR088W, strain abp1, active compounds read low 1.04 | locus YDL005C, strain med2, active compounds read low 1.02 | locus YDL035C, strain GPR1, active compounds read low 0.98 | locus YDL040C, strain nat1, active compounds read low 1.02 | locus YDL074C, strain BRE1, active compounds read low 0.957 | locus YDL101C, strain DUN1, active compounds read low 1.01 | locus YDL134C, strain PPH21, active compounds read low 1 | locus YDL185W, strain tfp1, active compounds read low 1.01 | locus YDL192W, strain arf1, active compounds read low 1.02 | locus YDR001C, strain nth1, active compounds read low 1.01 | locus YDR069C, strain doa4, active compounds read low 1 | locus YDR101C, strain arx1, active compounds read low 1.01 | locus YDR137W, strain rgp1, active compounds read low 1.05 | locus YDR150W, strain NUM1, active compounds read low 1 | locus YDR159W, strain sac3, active compounds read low 1.04 | locus YDR162C, strain NBP2, active compounds read low 0.974 | locus YDR195W, strain ref2 1 | locus YDR297W, strain sur2, active compounds read low 1.01 | locus YDR318W, strain mcm21, active compounds read low 1.01 | locus YDR334W, strain swr1, active compounds read low 1.03 | locus YDR335W, strain msn5, active compounds read low 1 | locus YDR388W, active compounds read low 1.01 | locus YDR392W, strain spt3, active compounds read low 1.01 | locus YDR502C, strain sam2, active compounds read low 1 | locus YEL003W, strain gim4, active compounds read low 1.02 | locus YEL037C, strain rad23, active compounds read low 1 | locus YEL061C, strain CIN8 (second series), active compounds read low 1 | locus YEL061C, strain CIN8, active compounds read low 0.997 | locus YER015W, strain faa2, active compounds read low 1.02 | locus YER016W, strain bim1, active compounds read low 0.986 | locus YER110C, active compounds read low 1.02 | locus YER111C, strain swi4, active compounds read low 1.02 | locus YER155C, strain BEM2 (second series), active compounds read low 1.02 | locus YER155C, strain BEM2, active compounds read low 0.986 | locus YER167W, strain BCK2, active compounds read low 1 | locus YFR010W, strain ubp6, active compounds read low 1.02 | locus YGL078C, strain dbp3, active compounds read low 1.02 | locus YGL086W, strain mad1, active compounds read low 1.01 | locus YGL167C, strain pmr1, active compounds read low 1.02 | locus YGL173C, strain kem1, active compounds read low 1.03 | locus YGL227W, strain vid30, active compounds read low 1.01 | locus YGL240W, strain doc1, active compounds read low 1.02 | locus YGL248W, strain PDE1, active compounds read low 1.01 | locus YGL253W, strain hxk2, active compounds read low 1.02 | locus YGR078C, strain PAC10, active compounds read low 0.968 | locus YGR135W, strain pre9, active compounds read low 1.01 | locus YGR229C, strain SMI1, active compounds read low 0.957 | locus YGR252W, strain gcn5, active compounds read low 0.948 | locus YHR013C, strain ard1, active compounds read low 1.03 | locus YHR027C, strain rpn1, active compounds read low 0.994 | locus YHR030C, strain SLT2, active compounds read low 1.01 and 0.992 | locus YHR079C, strain IRE1 (second series), active compounds read low 1.02 | locus YHR079C, strain IRE1, active compounds read low 0.999 | locus YHR094C, strain hxt1, active compounds read low 1.01 | locus YHR129C, strain ARP1, active compounds read low 1.01 | locus YHR142W, strain chs7, active compounds read low 1.03 | locus YHR200W, strain rpn10, active compounds read low 1.02 | locus YIL066C, strain RNR3, active compounds read low 1 | locus YIL073C, strain SPO22, active compounds read low 1.11 | locus YIL125W, strain kgd1, active compounds read low 1.02 | locus YIR030C, strain dcg1, active compounds read low 1.02 | locus YJL092W, strain hpr5, active compounds read low 1.01 | locus YJL095W, strain BCK1 (second series), active compounds read low 1.02 | locus YJL095W, strain BCK1, active compounds read low 0.976 and 1.01 | locus YJL115W, strain asf1, active compounds read low 1.01 | locus YJL129C, strain trk1, active compounds read low 1.02 | locus YJL134W, strain LCB3, active compounds read low 1 | locus YJL154C, strain vps35, active compounds read low 1.01 | locus YJL164C, strain tpk1, active compounds read low 1.02 | locus YJL166W, strain qcr8, active compounds read low 1.03 | locus YJL168C, strain set2, active compounds read low 1.01 | locus YJL187C, strain SWE1 (second series), active compounds read low 1.01 | locus YJL187C, strain SWE1, active compounds read low 1.01 | locus YJR043C, strain POL32, active compounds read low 0.998 | locus YJR066W, strain TOR1, active compounds read low 0.935 | locus YJR075W, strain HOC1, active compounds read low 0.983
